# Results filed as inconclusive are left out. A call without a number means that no potency is given here. Calls of active or inactive are those of the source. Calls come from the whole dose curve; as a rule, active = well fitted inhibition curve with a large enough effect; inconclusive = small, poorly fitted or top-dose-only effect; inactive = flat fitted curve, though single readings scatter.
# Biological target: Glutathione peroxidase 1 (Homo sapiens) (UniProt P07203)
# Experiment: Primary qHTS Assay for Inhibitors of Recombinant Selenoprotein Glutathione Peroxidase 1 (GPX1) (AID 1845191); note: nearly all actives have a fitted effect of over 65% in size
# Settings: recombinant GPX1, GR-coupled NADPH fluorescence, 15 min; series mostly up to 48.8 µM
# Text: Assay Provider: Elias S.J. Arner MD PhD.
# Department of Medical Biochemistry and Biophysics
# Karolinska Institutet, Solna, Stockholm, Sweden
# Selenoprotein glutathione peroxidases (GPX), like the ubiquitously expressed GPX1 and the ferroptosis modulator GPX4, enact their antioxidant activities by reducing hydroperoxides using glutathione. […] GPX1 and GPX4 inhibitors have thus shown promise as anti-cancer agents. Existing inhibitors are often promiscuous, or modulate GPX activity only indirectly, so novel direct inhibitors identified through screening against GPX1 and GPX4 could be valuable. Here, we developed optimized glutathione reductase (GR)-coupled GPX assays for the biochemical high-throughput screen (HTS) of almost 12,000 compounds with known mechanisms of action. Initial hits were triaged using a GR counter-screen, assessed for isoform specificity using a separate GPX2 assay, and were assessed for general selenocysteine-targeting activity using a thioredoxin reductase (TXNRD1) assay. With this suite of assays, we identified novel GPX1/GPX2- and GPX4-specific inhibitors and can here present a validated pipeline for future discovery research for selenoprotein-targeting agents.
# SEQUENCE No. (e.g., 1, 2, 3, etc.); […] (e.g., Cells, Incubation, Reagent, etc.); VALUE; DESCRIPTION.
# 1; Reagent 1; 3 uL; GPx1 enzyme or no enzyme control in 1536-well, black, solid Greiner assay plate.
# 2; Compound; 25 nL; Kalypsis pin tool (Wako USA) equipped with a 1536-well pin head.
# 3; Incubation; 30 min; room temperature.
# 4; Reagent 2; 1 uL; 10 nM GPX1, 1 mM GSH, 0.5 mM CHP, 0.5 mM NADPH, 100 nM GR, 0.01% BSA substrate
# 5; Detection; Fluorescence; ViewLux microplate reader, excitation 340 nm and emission 450 nm.
# 6; Incubation; 15 min; room temperature.
# 7; Detection; Fluorescence; ViewLux microplate reader, excitation 340 nm and emission 450 nm.
# NOTES (numbers refer to Sequence numbers above)
# 1. 3 uL of 16.66 nM GPX1 and 0.016% BSA in assay buffer (50 mM Tris-HCl, 2 mM EDTA (pH 7.5), 150 mM NaCl) was added to columns 3-48 of 1536-well assay plates using a BioRAPTR Flying Reagent Dispenser (Let's Go Robotics (LGR), Carlsbad, CA). A no-enzyme control (0.01% BSA in TES assay buffer) was added to columns 1-2.
# 2. 25 nL of test compounds and DMSO controls were added to each well with a pin tool (Kalypsys).
# 3. The assay plates were incubated for 30 minutes at room temperature.
# 4. 1 uL of master mix (500 nM glutathione reductase (GR), 5 mM reduced glutathione (GSH), 2.5 mM NADPH in assay buffer) was added. 1 uL of cumene hydroperoxide (CHP) ([2.5 mM] in 50% EtOH) was then added within 5 minutes to initiate the reaction. Final concentrations were: 10 nM GPX1, 1 mM GSH, 0.5 mM CHP, 0.5 mM NADPH, 100 nM GR, 0.01% BSA.
# 5. Initial fluorescence readout (t=0) at 340/450 nm was measured using a ViewLux multimodal detector (PerkinElmer, Waltham, MA).
# 7. Endpoint fluorescence readout (t=15) at 340/450 nm was measured 15 min after room temperature incubation.
# Sequence of Glutathione peroxidase 1 (Homo sapiens) (P07203 whole entry, looked up): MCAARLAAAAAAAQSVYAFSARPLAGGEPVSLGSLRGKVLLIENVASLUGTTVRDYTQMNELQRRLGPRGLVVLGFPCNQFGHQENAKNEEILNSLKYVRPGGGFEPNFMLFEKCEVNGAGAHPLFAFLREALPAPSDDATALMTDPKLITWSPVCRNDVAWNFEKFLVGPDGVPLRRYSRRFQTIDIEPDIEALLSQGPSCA
row,Compound,Potency
1,C[C@H]1C[C@@H](n2c(Nc3ccc(OC(F)(F)F)cc3)nc3cc(CCC(=O)O)ccc32)CC(C)(C)C1,inactive
2,C=C1[C@H](OC(=O)/C=C(\C)CC)C[C@@H](C(C)C)[C@@H]2[C@H]([C@@H](C)OC(C)=O)C(=O)C[C@@H]12,inactive
3,CC[C@H]1OC(=O)[C@H](C)[C@@H](O[C@H]2C[C@@](C)(OC)[C@@H](O)[C@H](C)O2)[C@H](C)[C@@H](O[C@@H]2O[C@H](C)C[C@H](N(C)C)[C@H]2O)[C@](C)(OC)C[C@@H](C)C(=O)[C@H](C)[C@@H](O)[C@]1(C)O,inactive
4,O=C(CCCCCCNC(=O)c1cnc(N(c2ccccc2)c2ccccc2Cl)nc1)NO,inactive
5,C=CC(=O)Nc1ccc(F)c(-c2ncnc3[nH]cc(C(=O)OCC)c23)c1,inactive
6,CCC[C@H](NC(=O)[C@@H]1[C@H]2CCC[C@H]2CN1C(=O)[C@@H](NC(=O)[C@@H](NC(=O)c1cnccn1)C1CCCCC1)C(C)(C)C)C(=O)C(=O)NC1CC1,inactive
7,CN[C@H]1CN(c2ccc3c(=O)c(C(=O)O)cn(-c4nccs4)c3n2)C[C@@H]1OC,inactive
8,COc1ccccc1-c1nc(SCC(=O)Nc2ccc(C)c(C)c2)n[nH]1,inactive
9,O=C(O)[C@@H]1CCCN1,inactive
10,C=C1C(=O)OC2/C=C(/C)CC/C=C(/C)CCC12 (stereo not given),inactive
11,Cc1noc(C)c1-c1ccc(-c2cc(C(N)=O)c(NC(N)=O)s2)c(O[C@H]2CCNC2)c1,inactive
12,CCOC(=O)C1=CCCCC1S(=O)(=O)Nc1ccc(F)cc1Cl (stereo not given),inactive
13,OCC=Cc1ccccc1,inactive
14,CC(=O)O/N=C1/C(c2c(O)[nH]c3cc(Br)ccc23)=Nc2ccccc21,inactive
15,COc1cc(N2CCN(C)CC2)ccc1Nc1ncc2c(n1)N(C)c1ccccc1C(=O)N2,inactive
16,COc1ncc(Nc2ncc(C(C)N3CCN(S(C)(=O)=O)CC3)cc2-c2nc(C)nc(N)n2)cc1F (stereo not given),inactive
17,Nc1nonc1-c1nc2cnccc2n1C1CC1,inactive
18,O=C(NO)C1(CS(=O)(=O)c2ccc(Oc3ccc(Cl)cc3)cc2)CCOCC1,inactive
19,CC(=O)NCCNc1cc(Cl)nn2c(-c3cccc(S(=O)(=O)N(C)C)c3)c(C)nc12,inactive
20,CCn1c(N)c(C(=O)NC)c(=O)c2ccc(C#C[C@@](C)(O)COC)nc21,inactive

row,Compound,Potency
1,CC[C@@H]1[C@H](F)C(=O)N[C@@H]1COc1nccc2cc(C(N)=O)c(OC)cc12,inactive
2,C=CC(=O)N[C@H]1CN(c2nc(Nc3cn(C)nc3OC)c3ncn(C)c3n2)C[C@@H]1F,inactive
3,Oc1cccc(Nc2ccnc3[nH]c4ccccc4c23)c1,inactive
4,COc1ccc(S(=O)(=O)N2CCc3cccc(-c4ccncc4)c32)cc1,inactive
5,Cc1cc(-c2nc(CN3CCC(C(=O)NCCCN4C[C@H](C)C[C@H](C)C4)CC3)co2)ccc1F,inactive
6,O=C(O/N=C1\c2ccccc2-c2nc3ccccc3nc21)c1ccco1,inactive
7,C=CC(C)(/C=C/c1ccc(O)cc1)CCC=C(C)C (stereo not given),inactive
8,CO[C@H]1/C=C/O[C@@]2(C)Oc3c(C)c(O)c4c(O)c(c(/C=N/N5CCN(C)CC5)c(O)c4c3C2=O)NC(=O)/C(C)=C\C=C\[C@H](C)[C@H](O)[C@@H](C)[C@@H](O)[C@@H](C)[C@H](OC(C)=O)[C@@H]1C,inactive
9,Cc1ccc([C@@H]2O[C@H](CO)[C@@H](O)[C@H](O)[C@H]2O)cc1Cc1ccc(-c2ccc(F)cc2)s1,inactive
10,COc1cc(OC)cc(N2CCN(C(=O)Nc3nc4cc(F)ccc4nc3OC)CC2)c1,inactive
11,Cc1ncc(NC(=O)c2cccc(C(F)(F)F)c2)cc1-c1cnc(OC2CCOCC2)c(N2CCOCC2)c1,inactive
12,CCCS(=O)(=O)c1nc(NC2CC2)cc(-c2ccc3c(ccn3C3CC(C)(C)NC(C)(C)C3)c2)n1,inactive
13,CN(CCCCCCCCCCN(C)C(=O)Oc1cccc([N+](C)(C)C)c1)C(=O)Oc1cccc([N+](C)(C)C)c1,inactive
14,O=Nc1c(-c2c(O)[nH]c3ccc(F)cc23)[nH]c2ccccc12,inactive
15,O=C(O)CNC(=O)c1ncc(-c2cccc(Cl)c2)cc1O,inactive
16,COc1cc(Nc2cnc(C#N)c(O[C@H](C)CN(C)C)n2)ncc1-c1cnn(C)c1,inactive
17,CC1(C)OCCn2c1nc1c(N3CCOCC3)nc(-c3cnc(N)nc3)nc12,inactive
18,CC1(C)C(/C=C/C=C/C=C/C=C2/N(CCCCS(=O)(=O)O)c3ccc4ccccc4c3C2(C)C)=[N+](CCCCS(=O)(=O)[O-])c2ccc3ccccc3c21,inactive
19,CCc1ccc2nc(Nc3cc(Cc4ccccc4)nc(NC4CCC(O)CC4)n3)sc2c1 (stereo not given),inactive
20,Nc1nc2cc(-c3ccc4ncc(C(=O)N5CCOCC5)n4c3)ccc2o1,inactive
